The whole screen tested about 87,000 compounds, of which about 360 (0.41%) were called active. No stated cut-off is given here; in the data, active means cytotoxicity above about 50%; inactive means the rest. This excerpt belongs to a sample that is enriched for actives.

This assay can be described thus: cytotoxicity in HT1080 fibrosarcoma cells, cell-based, fluorescence readout (AID 620).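 Further: cells exposed to compound overnight then 4 h with Alamar Blue; 0% = vehicle DMSO and 100% = killing control.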 Particulars: HT1080 viability, at 10 µM, active compounds read high.
As to `COc1ccc(OCc2nc3ccccc3[nH]2)cc1`, the cytotoxicity is 5.1% (inactive).

`CCOc1ccc(C2=Nn3c(nnc3-c3ccccc3OC)SC2)cc1`: the cytotoxicity is 62.9% (active).

For the molecule `COCCCNC(=O)CC(NS(=O)(=O)c1ccc(Cl)cc1)c1ccco1` (centres undefined), the cytotoxicity is -9.5% (inactive).

As for `CCc1ccc(C2(O)CC(C(F)(F)F)=NN2C(=O)Cc2ccc([N+](=O)[O-])cc2)cc1` (centres undefined), the cytotoxicity was 2.2% (inactive).

Regarding `O=C(CSc1nc2ncc(Br)cc2[nH]1)Nc1ccc2c(c1)OCO2`, the cytotoxicity is 2.1% (inactive).

With `O=C(Nc1cccc(NC(=O)c2cccnc2Cl)c1)c1ccco1`, the cytotoxicity was -4% (inactive).

As for `CCOC(=O)CS(=O)(=O)c1nc(-c2ccc(F)cc2)cc(C(F)(F)F)n1`, the cytotoxicity was 56.6% (active).

Turning to `O=C(Nc1ccc(N2CCOCC2)c(Cl)c1)c1cccc(F)c1`, the cytotoxicity was 22.9% (inactive).

Consider `COc1ccccc1N1CCN(C(=O)C2CCN(S(=O)(=O)c3ccccc3)CC2)CC1`, for which the cytotoxicity was -0.7% (inactive).

Regarding `Cn1c(=N)n(CC(O)c2cccc3ccccc23)c2ccccc21` (centres undefined), the cytotoxicity is 57.8% (active).

`COc1ccccc1CNC(=O)CCS(=O)(=O)c1cccs1`: the cytotoxicity is -8.3% (inactive).

Turning to `COc1ccccc1N1CCN(Cc2nc(N)nc(Nc3ccc(C)cc3)n2)CC1`, the cytotoxicity was -2.7% (inactive).

Consider `Cc1ccc(N=Nc2c(C)[nH][nH]c2=O)c(C)c1`, for which the cytotoxicity was 1.8% (inactive).

With `COc1ccc(N/N=C(\C=N\O)C(=O)c2ccc(OC)cc2)cc1`, the cytotoxicity was 59% (active).

Regarding `CSc1nc(-c2ccccc2)nc2[nH]ccc(=O)c12`, the cytotoxicity was 8.6% (inactive).

For the molecule `CC(=O)N1CCN(Cc2ccc(Br)s2)CC1`, the cytotoxicity was -4.4% (inactive).

For the molecule `O=C(CSc1nc2ccccc2[nH]1)Nc1cc(C(F)(F)F)ccc1N1CCOCC1`, the cytotoxicity is -2.4% (inactive).

With `COc1ccc(C(=O)Nc2ccc(N3CCOCC3)cc2)cc1OC`, the cytotoxicity is -4.9% (inactive).

Consider `C[C@@H](NC(=O)c1coc(=O)c(Br)c1)c1ccccc1`, for which the cytotoxicity is 2.9% (inactive).

`COCCCNC(=O)CCCC(=O)NCCCOC`: the cytotoxicity is -2.4% (inactive).

As for `Cc1ccc(NC2=NC3(CCCCC3)N=C(N)N2)c(C)c1`, the cytotoxicity was 33% (inactive).

Turning to `CC1(C)CC(=O)C(C2C3=C(CC(C)(C)CC3=O)Oc3ccccc32)=C(O)C1` (centres undefined), the cytotoxicity is -2.6% (inactive).

`O=C(CN(c1ccccc1F)S(=O)(=O)c1ccccc1)NC1CCCCCC1`: the cytotoxicity was -8.6% (inactive).

With `O=C1NCCCC1C(=O)N1CCN(C(=O)C2CCCNC2=O)CC1` (centres undefined), the cytotoxicity is -7.4% (inactive).

On to `CCn1c(=O)n(CC)c2cc(S(=O)(=O)N3CCc4ccccc43)ccc21`, for which the cytotoxicity is 71.3% (active).

As to `CCn1cnc2scc(-c3ccccc3)c2c1=O`, the cytotoxicity is 6% (inactive).

Consider `O=C(Nc1ccc(N2CCN(C(=O)c3ccccc3)CC2)c(Cl)c1)c1ccco1`, for which the cytotoxicity is -4.5% (inactive).

With `COc1ccc(Nc2cc(C)nc(-n3nc(C)cc3C)n2)cc1`, the cytotoxicity is 65.9% (active).

Consider `O=C(O)CSc1cccc2cccc(C(=O)O)c12`, for which the cytotoxicity is 3.5% (inactive).

`Cc1nc2nc(SCC(=O)NCc3ccco3)nn2c(C)c1Cc1c(F)cccc1Cl`: the cytotoxicity was -13.6% (inactive).

`O=C(NC1CCN(C(=O)N2c3ccccc3Sc3ccccc32)CC1)c1ccco1`: the cytotoxicity was 3.2% (inactive).

With `CC(=O)c1cccc(NC(=O)c2cc3ccccn3n2)c1`, the cytotoxicity is 6.1% (inactive).

Take `CC12CCC(C(=O)N3CCCCC3)(CC1=O)C2(C)C` (centres undefined): the cytotoxicity is -0.3% (inactive).

For `CC(=O)c1ccc(Oc2cc(C)nc(NCc3ccccc3)n2)cc1`, the cytotoxicity is -1% (inactive).

Consider `COC(=O)CSc1nnc(CNS(=O)(=O)c2ccc(C)cc2)n1C`, for which the cytotoxicity is 6.8% (inactive).

Consider `CCOc1cc(/C=N/n2cnnc2)cc(Br)c1O`, for which the cytotoxicity is 0.3% (inactive).

In the case of `COc1ccc2c(c1OC)C(=O)OC2Nc1ncc(Br)cc1Br` (centres undefined), the cytotoxicity was 6.2% (inactive).

Turning to `Cc1ccc(C(=O)c2c(C)oc3c2C(=O)C(=O)c2ccccc2-3)cc1`, the cytotoxicity is -5.2% (inactive).

Take `CCCCCCCCCCn1c2c(c(=N)c3c1CCC3)CCC2`: the cytotoxicity is 38.3% (inactive).

Take `Cc1[nH]nc(SCC(=O)N2CCC(C)CC2)c1[N+](=O)[O-]`: the cytotoxicity was 0.7% (inactive).

In the case of `Cc1cc2nc(NC3=NCN(CCCN4CCOCC4)CN3)nc(C)c2cc1C`, the cytotoxicity was 4.7% (inactive).

In the case of `COc1ccc(NC(=O)Cn2nnc(C(=O)NCc3ccco3)c2N)c(OC)c1`, the cytotoxicity was -0.4% (inactive).

On to `Cc1ccc(S(=O)(=O)Nc2cccc3cccnc23)cc1`, for which the cytotoxicity was -3% (inactive).

In the case of `Cc1c(NC(=O)c2ccccc2)c(=O)n(-c2ccccc2)n1C`, the cytotoxicity was -12.6% (inactive).

With `Cn1cnnc1SCC(=O)Nc1ccccc1`, the cytotoxicity is 5.5% (inactive).

For the molecule `CCOC(=O)/C(=C\c1cccnc1)C(=O)c1cc(C(C)=O)c(Nc2ccccc2)s1`, the cytotoxicity was 75.6% (active).

In the case of `CCOC(=O)N1CCN(C(=O)c2cc(-c3ccc(OCC)cc3)nc3ccccc23)CC1`, the cytotoxicity was 54.9% (active).

On to `CC[C@H]1CN2CCc3cc(OC)c(OC)cc3[C@@H]2C[C@@H]1C[C@H]1NCCc2cc(OC)c(OC)cc21`, for which the cytotoxicity was 78.8% (active).

`Cc1nc(CSc2nc3[nH]ncc3c(=O)n2-c2ccccc2)cs1`: the cytotoxicity is -1.5% (inactive).

As for `CCOc1ccc(-c2cc(C(=O)N3CCN(c4ccccn4)CC3)c3ccccc3n2)cc1`, the cytotoxicity is 52.4% (active).

Turning to `CCCCS(=O)(=O)/C=C\C1C2C=CC(C2)C1S(=O)(=O)CCCC` (centres undefined), the cytotoxicity is -14.4% (inactive).

For `CCOC(=O)c1[nH]c(C)c(C(=O)Nc2cc(Cl)ccc2C)c1C`, the cytotoxicity was 52% (active).

On to `CCN1CCN(Cc2nc3c(c(=O)[nH]c(=O)n3C)n2Cc2ccccc2Cl)CC1`, for which the cytotoxicity is 4.2% (inactive).

On to `Cn1c(-c2sc(=S)n(-c3ccccc3)c2N)nc2ccccc21`, for which the cytotoxicity was -7.2% (inactive).

As to `O=C(OCC(=O)N1CCc2ccccc21)c1cccnc1Cl`, the cytotoxicity is -2.9% (inactive).

`CCOC(=O)c1c(C)[nH]c(C(=O)OCC(=O)Nc2cc(C)ccc2OC)c1C`: the cytotoxicity is -1.2% (inactive).

For `COc1ccc(-c2cc(-c3cccs3)c(C#N)c(SCC(=O)NCc3ccccc3)n2)cc1`, the cytotoxicity was -5.2% (inactive).

Take `OC(CCCCN1CCCCC1)c1ccccc1` (centres undefined): the cytotoxicity is -4.7% (inactive).

As to `CCOC(=O)c1ccccc1NS(=O)(=O)c1ccc(C)cc1`, the cytotoxicity was 6.9% (inactive).

As to `COc1ccc(C2=Nn3c(nnc3-c3ccc(OC)cc3)SC2)cc1`, the cytotoxicity is 62.4% (active).

As to `COc1ccc2nc3oc(C(=O)N4CCN(c5ccccc5F)CC4)cc3cc2c1`, the cytotoxicity was -0.7% (inactive).

On to `CCCS(=O)(=O)c1nnnn1-c1cccc(OC)c1`, for which the cytotoxicity is 66.7% (active).

As for `Cc1cc(NC(=O)CSc2nnc3c(C)cc4cc(C)c(C)cc4n23)no1`, the cytotoxicity is 11.9% (inactive).

Turning to `Clc1ccc(C2=Nn3c(nnc3-c3n[nH]c4c3CCC4)SC2)cc1`, the cytotoxicity was 6.1% (inactive).

Take `OCCN1CCN(CCCN2c3ccccc3Sc3ccc(C(F)(F)F)cc32)CC1`: the cytotoxicity is 91.7% (active).

As to `CCCCS(=O)(=O)c1sc2nc(C)cc(C)c2c1N`, the cytotoxicity was 12.9% (inactive).

With `Cc1ccc(NC(=O)c2nnn(CC(=O)Nc3ccccc3)c2N)cc1C`, the cytotoxicity is -2.3% (inactive).

For `O=C(NCc1csc(-c2ccccc2)n1)c1ccco1`, the cytotoxicity was -1.4% (inactive).

As to `COc1ccc(C(=O)n2nc(-c3ccco3)nc2N)cc1`, the cytotoxicity is 25.6% (inactive).

As for `CCOc1c(OC)cccc1C1CC(=O)Nc2cc3c(cc21)OCCO3` (centres undefined), the cytotoxicity was -3.8% (inactive).

For `CCOCCCNC(=O)C1CCN(S(=O)(=O)N2CCCCC2)CC1`, the cytotoxicity is 1.1% (inactive).

For `CC(=O)N(Cc1ccc(F)cc1)C1=C(NCc2ccccc2)C(=O)c2ccccc2C1=O`, the cytotoxicity is 92.6% (active).

On to `COC(F)(C(=O)Nc1ccc2c(c1)C(=O)NC2=O)C(F)(F)F` (centres undefined), for which the cytotoxicity was 0.1% (inactive).

Regarding `COc1ccccc1C(=O)NC1CCCCCCC1`, the cytotoxicity is 3.1% (inactive).

With `COc1cccc(C2=NOC(C(=O)NCc3ccc(F)cc3)C2)c1` (centres undefined), the cytotoxicity was -1.1% (inactive).

Consider `N=c1c(C(=O)NC2CCCC2)cc2c(=O)n3ccccc3nc2n1C1CCCC1`, for which the cytotoxicity is 7.6% (inactive).

In the case of `O=C(c1ccco1)N1CCCC(c2nc(-c3ccc(S(=O)(=O)NCc4ccccc4)cc3)no2)C1` (centres undefined), the cytotoxicity is -1.4% (inactive).

Consider `Cc1ccc(-c2noc(-c3ccccc3C(=O)N3CCOCC3)n2)cc1`, for which the cytotoxicity is -2.2% (inactive).

With `CCNC(=O)c1ccccc1-c1nc(-c2ccccc2Cl)no1`, the cytotoxicity is -5.2% (inactive).

Regarding `COC(=O)c1[nH]c2c(c1C)C(=O)CC(c1cccs1)C2` (centres undefined), the cytotoxicity is 58.6% (active).

On to `CCn1c(CC(=O)Nc2ccccc2)nnc1SCC(=O)Nc1ccccc1C(=O)OC`, for which the cytotoxicity was 0.7% (inactive).

Turning to `COc1ccccc1-c1nnc2sc(-c3cc4ccccc4o3)nn12`, the cytotoxicity was 53.5% (active).

Consider `COc1cccc(-c2nnc(SCC(N)=O)n2-c2ccc(Cl)cc2)c1`, for which the cytotoxicity was -0.4% (inactive).

Consider `CCSc1nnc(NC(=O)c2cccs2)s1`, for which the cytotoxicity is -4.1% (inactive).

As for `O=C(OCn1ncc(Br)c(Br)c1=O)c1ccccc1Cl`, the cytotoxicity was 40% (inactive).

In the case of `COc1ccc(N2CCN(c3ncnc4nc[nH]c34)CC2)cc1`, the cytotoxicity is -6.5% (inactive).

As for `CCOC(=O)CS(=O)(=O)c1nc(-c2ccccc2)cc(C(F)(F)F)n1`, the cytotoxicity was 8.3% (inactive).

As to `CC(C)Nc1oc(Cc2cccc3ccccc23)nc1C#N`, the cytotoxicity was 4.7% (inactive).

Turning to `COc1ccc(NC(=O)/C(Cl)=C(/Cl)S(=O)(=O)Cc2ccccc2)cn1`, the cytotoxicity is 79.3% (active).

Take `Nc1nc(SCC(=O)Nc2ccccc2Sc2ccc(Cl)cc2)n[nH]1`: the cytotoxicity was 74.3% (active).

With `CCOC(=O)C1=C(N)n2c(s/c(=C\c3ccco3)c2=O)=C(C(=O)OCC)C1c1ccco1` (centres undefined), the cytotoxicity is 36.1% (inactive).

As to `c1ccc(-c2cc(-c3nc(-c4ccccn4)no3)c3ccccc3n2)cc1`, the cytotoxicity was -10.1% (inactive).

For the molecule `N#CC1=C(N)Oc2cc(O)ccc2C1c1ccncc1` (centres undefined), the cytotoxicity was -6.2% (inactive).

As for `COc1ccccc1NC(=O)c1ccc(NS(C)(=O)=O)cc1`, the cytotoxicity is -6.8% (inactive).

With `C=CC1C(N2CCOCC2)C(C)(C)S1(=O)=O` (centres undefined), the cytotoxicity was 0.5% (inactive).

Consider `CN1CCN(C(=O)c2ccc(C3SCC(=O)N3Cc3ccco3)cc2)CC1` (centres undefined), for which the cytotoxicity was -8.2% (inactive).

Take `CCCOc1ccccc1C1CC(=O)NC2=C1C(=O)CCC2` (centres undefined): the cytotoxicity is 39.4% (inactive).

As for `CN(C)c1ccc(C(=O)c2ccccc2)cc1`, the cytotoxicity is -16.8% (inactive).

On to `Cc1ccc2c(c1)c1c3n2CCN(C(=O)CN2CCN(C)CC2)C3CCC1` (centres undefined), for which the cytotoxicity is 12.8% (inactive).

The values are drawn from PubChem BioAssay AID620 (Sanford-Burnham Center for Chemical Genomics, 2007).
